Activity calls are given as the source filed them.
Experiments:
[1] = tested on: PRMT1 (protein arginine N-methyltransferase 1); experiment: small molecules binding arginine methyltransferase PRMT1 – biochemical, small-molecule microarray, 635 nm fluorescence, primary screen (AID 1088); conditions: higher = more signal;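 also: binding of Prmt1 protein to compounds spotted on small-molecule microarray slides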
[2] = growth effects on S. cerevisiae YJM789 – YJM789 clinical isolate, OD600, 24 h, basal, primary screen (AID 1089); conditions: higher = more signal, called active from +8 up or from −8 down;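 also: growth of clinical yeast isolate S. cerevisiae YJM 789 seeded 1000 cells per well; test concentration not given here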
[3] = S. pombe growth modifiers, basal conditions – strain 972, OD600, 24 h, no modulator, primary screen (AID 1090);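 also: basal condition with compound alone and no growth modifier present; test concentration not given here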; conditions: S. pombe 972 growth, higher = more signal, called active from +8 up or from −8 down
[4] = budding yeast growth modifiers under rapamycin – strain BY4716, OD600, 96 h, primary screen (AID 1091); also: test concentration not given here; conditions: S. cerevisiae BY4716 + rapamycin, higher = more signal, called active from +8 up or from −8 down
[5] = target: Torsin-1A-interacting protein 2 (Homo sapiens) (UniProt Q8NFQ8); experiment: small molecules binding lysate-expressed LULL1 – cell lysate, human LULL1 lysate, 635/667 nm fluorescence, primary screen (AID 1092); conditions: small-molecule microarray, hLULL1 lysate binding, 635 nm fluorescence; higher = more signal;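 also: probe is lysate of COS7 cells overexpressing human LULL1; score merges per-feature 667 nm fluorescence with signal-to-noise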
[6] = optical density change of DRC41 E. coli – strain DRC41, OD650, 24 h, E. coli filamentation project, primary screen (AID 1093);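 also: MC1000 strain lacking acrAB efflux and sulA so SOS filamentation is blocked; test concentration not given here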; conditions: E. coli DRC41 growth, higher = more signal, called active from +8 up or from −8 down
[7] = probe aLefty2 binding to arrayed compounds – biochemical, biotinylated probe, 635/667 nm fluorescence, primary screen (AID 1094); conditions: small-molecule microarray, higher = more signal;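 also: score merges spot fluorescence near 667 nm with spot signal-to-noise ratio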
[8] = tested on: Noggin (protein binding on small-molecule microarray); experiment: small molecules binding Noggin protein – biochemical, 635/667 nm fluorescence, primary screen (AID 1095); conditions: 635 nm fluorescence, higher = more signal;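 also: score merges 667 nm feature fluorescence with signal to noise over triplicate slides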
[9] = target: Neurogenic locus notch homolog protein 3 (Homo sapiens) (UniProt Q9UM47); experiment: small molecules binding NOTCH3 protein – biochemical, 635/667 nm fluorescence, primary screen (AID 1096); conditions: small-molecule microarray, 635 nm fluorescence, higher = more signal
[10] = probe aEGFR binding to arrayed compounds – biochemical, biotinylated probe, 635/667 nm fluorescence, primary screen (AID 1097); conditions: small-molecule microarray, higher = more signal;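 also: probe is a biotinylated anti-EGFR antibody binding compounds printed on slides; score combines fluorescence near 667 nm and signal to noise of each spot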
[11] = tested on: Plasmodium falciparum Sir2 (PF13_0152, Sir2A); experiment: Plasmodium falciparum Sir2A binding compounds – biochemical, small-molecule microarray, 635 nm fluorescence, primary screen (AID 1098); conditions: fluorescence 635 nm, higher = more signal;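 also: score merges spot fluorescence intensity with its signal-to-noise ratio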
[12] = probe aDKK1 binding to arrayed compounds – biochemical, biotinylated probe, 635/667 nm fluorescence, primary screen (AID 1099); conditions: small-molecule microarray, higher = more signal;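 also: score merges 667nm spot fluorescence with signal to noise across triplicate slides; reference of the scale not given here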
[13] = probe aCHRDL2 binding to arrayed compounds – biochemical, biotinylated probe, 635/667 nm fluorescence, primary screen (AID 1100); conditions: small-molecule microarray, higher = more signal
[14] = change in splice reporter luminescence, either direction, cell-based, HEK293, spliceosome inhibition project, primary screen (AID 1101); conditions: HEK293 splicing luciferase reporter, 24 h, higher = more signal, called active from +8 up or from −8 down;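 also: HEK293 cells carrying a splicing-competent luciferase reporter gene; test concentration not given here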
[15] = target: Fibroblast growth factor 10 (Homo sapiens) (UniProt O15520); experiment: compounds binding fibroblast growth factor 10 – biochemical, small-molecule microarray, 635 nm fluorescence, primary screen (AID 1102); conditions: FGF10 binding, fluorescence 635 nm, higher = more signal
[16] = tested on: glycogen synthase kinase-3 (GSK3A per assay name; protocol says GSK3B); experiment: compounds binding glycogen synthase kinase-3 – biochemical, small-molecule microarray, 635 nm fluorescence, GSK3A, primary screen (AID 1103); conditions: fluorescence 635 nm, higher = more signal; also: the record names both GSK3A and GSK3B
[17] = target: Epidermal growth factor receptor (Homo sapiens) (UniProt P00533); experiment: compounds binding epidermal growth factor receptor – biochemical, small-molecule microarray, 635 nm fluorescence, primary screen (AID 1104); conditions: EGFR binding, higher = more signal;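 also: score merges 667 nm emission intensity with spot signal to noise over triplicate slides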
[18] = target: Follistatin-related protein 3 (Homo sapiens) (UniProt O95633); experiment: compounds binding follistatin-related protein 3 – biochemical, small-molecule microarray, 635 nm fluorescence, primary screen (AID 1105); conditions: FSTL3 binding, higher = more signal;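 also: score merges emission near 667 nm and signal to noise per printed spot across three slides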
[19] = target: Dickkopf-related protein 1 (Homo sapiens) (UniProt O94907); experiment: small molecules binding DKK1 protein – biochemical, small-molecule microarray, 635 nm fluorescence scan, primary screen (AID 1106); conditions: higher = more signal;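 also: score merges emission near 667 nm with signal to noise over three replicate slides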
[20] = tested on: Inhibin beta A chain (activin A); experiment: small molecules binding activin A – biochemical, small-molecule microarray, 635 nm fluorescence scan, primary screen (AID 1107); conditions: INHBA, higher = more signal;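 also: mouse activin A protein probed at 4.33 µg/mL on printed slides; score merges bound-protein fluorescence near 667 nm with spot signal-to-noise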

Sequence of Follistatin-related protein 3 (Homo sapiens) (O95633 whole entry, looked up): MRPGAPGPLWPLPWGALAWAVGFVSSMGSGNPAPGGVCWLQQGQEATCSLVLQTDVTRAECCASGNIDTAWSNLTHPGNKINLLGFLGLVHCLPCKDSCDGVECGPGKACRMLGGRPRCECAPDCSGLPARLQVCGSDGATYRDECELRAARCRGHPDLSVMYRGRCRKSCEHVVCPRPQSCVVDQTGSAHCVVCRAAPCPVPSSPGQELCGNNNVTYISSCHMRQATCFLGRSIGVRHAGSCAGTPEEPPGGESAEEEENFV
Sequence of Dickkopf-related protein 1 (Homo sapiens) (O94907 whole entry, looked up): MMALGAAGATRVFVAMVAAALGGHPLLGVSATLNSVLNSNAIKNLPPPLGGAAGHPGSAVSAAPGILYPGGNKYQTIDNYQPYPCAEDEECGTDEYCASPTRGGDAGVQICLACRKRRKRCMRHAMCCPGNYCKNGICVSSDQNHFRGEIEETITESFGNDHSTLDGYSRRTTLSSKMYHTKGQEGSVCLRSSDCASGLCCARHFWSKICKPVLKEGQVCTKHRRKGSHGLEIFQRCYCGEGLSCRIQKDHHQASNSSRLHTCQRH
Sequence of Epidermal growth factor receptor (Homo sapiens) (P00533 whole entry, looked up): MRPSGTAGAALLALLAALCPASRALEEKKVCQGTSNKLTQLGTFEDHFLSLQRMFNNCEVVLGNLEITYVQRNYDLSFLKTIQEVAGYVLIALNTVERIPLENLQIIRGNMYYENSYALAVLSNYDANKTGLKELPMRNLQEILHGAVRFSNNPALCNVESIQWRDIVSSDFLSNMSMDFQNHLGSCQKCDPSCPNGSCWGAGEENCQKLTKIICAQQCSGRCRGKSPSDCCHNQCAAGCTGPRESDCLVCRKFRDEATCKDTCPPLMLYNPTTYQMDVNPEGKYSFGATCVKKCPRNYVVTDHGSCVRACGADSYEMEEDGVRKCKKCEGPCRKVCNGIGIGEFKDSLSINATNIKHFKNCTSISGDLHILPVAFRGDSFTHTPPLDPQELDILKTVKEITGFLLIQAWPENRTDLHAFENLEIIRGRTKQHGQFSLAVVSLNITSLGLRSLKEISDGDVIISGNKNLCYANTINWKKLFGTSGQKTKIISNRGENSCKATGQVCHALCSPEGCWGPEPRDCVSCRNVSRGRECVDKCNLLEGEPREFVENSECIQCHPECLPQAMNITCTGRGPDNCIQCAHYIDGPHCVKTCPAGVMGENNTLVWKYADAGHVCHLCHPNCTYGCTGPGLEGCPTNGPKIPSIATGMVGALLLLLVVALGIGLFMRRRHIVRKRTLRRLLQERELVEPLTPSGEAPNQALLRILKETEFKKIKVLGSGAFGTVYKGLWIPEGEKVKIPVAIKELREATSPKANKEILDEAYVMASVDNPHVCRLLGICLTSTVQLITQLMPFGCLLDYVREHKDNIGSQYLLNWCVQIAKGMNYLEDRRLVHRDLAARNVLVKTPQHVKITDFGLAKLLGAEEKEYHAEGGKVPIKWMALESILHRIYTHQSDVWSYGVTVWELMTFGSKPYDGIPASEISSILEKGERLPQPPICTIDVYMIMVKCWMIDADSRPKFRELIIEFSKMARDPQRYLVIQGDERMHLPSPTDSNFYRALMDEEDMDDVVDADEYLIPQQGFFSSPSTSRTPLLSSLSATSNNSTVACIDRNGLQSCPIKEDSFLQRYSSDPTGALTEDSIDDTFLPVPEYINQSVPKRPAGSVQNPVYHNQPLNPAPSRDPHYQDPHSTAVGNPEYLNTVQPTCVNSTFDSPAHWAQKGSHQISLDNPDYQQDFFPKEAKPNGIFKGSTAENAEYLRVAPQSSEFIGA
Sequence of Torsin-1A-interacting protein 2 (Homo sapiens) (Q8NFQ8 whole entry, looked up): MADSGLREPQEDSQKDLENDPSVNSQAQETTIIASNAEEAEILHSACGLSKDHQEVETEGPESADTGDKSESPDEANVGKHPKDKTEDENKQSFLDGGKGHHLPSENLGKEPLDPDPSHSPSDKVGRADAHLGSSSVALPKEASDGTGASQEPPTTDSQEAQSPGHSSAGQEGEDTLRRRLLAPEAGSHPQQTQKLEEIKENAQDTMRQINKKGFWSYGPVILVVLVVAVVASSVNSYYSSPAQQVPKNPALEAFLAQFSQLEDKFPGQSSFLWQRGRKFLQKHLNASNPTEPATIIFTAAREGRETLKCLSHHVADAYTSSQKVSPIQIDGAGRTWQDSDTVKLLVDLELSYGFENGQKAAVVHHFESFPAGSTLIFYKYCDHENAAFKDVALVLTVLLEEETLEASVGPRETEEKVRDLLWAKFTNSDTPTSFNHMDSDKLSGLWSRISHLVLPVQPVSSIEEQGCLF
Sequence of Neurogenic locus notch homolog protein 3 (Homo sapiens) (Q9UM47 whole entry, looked up): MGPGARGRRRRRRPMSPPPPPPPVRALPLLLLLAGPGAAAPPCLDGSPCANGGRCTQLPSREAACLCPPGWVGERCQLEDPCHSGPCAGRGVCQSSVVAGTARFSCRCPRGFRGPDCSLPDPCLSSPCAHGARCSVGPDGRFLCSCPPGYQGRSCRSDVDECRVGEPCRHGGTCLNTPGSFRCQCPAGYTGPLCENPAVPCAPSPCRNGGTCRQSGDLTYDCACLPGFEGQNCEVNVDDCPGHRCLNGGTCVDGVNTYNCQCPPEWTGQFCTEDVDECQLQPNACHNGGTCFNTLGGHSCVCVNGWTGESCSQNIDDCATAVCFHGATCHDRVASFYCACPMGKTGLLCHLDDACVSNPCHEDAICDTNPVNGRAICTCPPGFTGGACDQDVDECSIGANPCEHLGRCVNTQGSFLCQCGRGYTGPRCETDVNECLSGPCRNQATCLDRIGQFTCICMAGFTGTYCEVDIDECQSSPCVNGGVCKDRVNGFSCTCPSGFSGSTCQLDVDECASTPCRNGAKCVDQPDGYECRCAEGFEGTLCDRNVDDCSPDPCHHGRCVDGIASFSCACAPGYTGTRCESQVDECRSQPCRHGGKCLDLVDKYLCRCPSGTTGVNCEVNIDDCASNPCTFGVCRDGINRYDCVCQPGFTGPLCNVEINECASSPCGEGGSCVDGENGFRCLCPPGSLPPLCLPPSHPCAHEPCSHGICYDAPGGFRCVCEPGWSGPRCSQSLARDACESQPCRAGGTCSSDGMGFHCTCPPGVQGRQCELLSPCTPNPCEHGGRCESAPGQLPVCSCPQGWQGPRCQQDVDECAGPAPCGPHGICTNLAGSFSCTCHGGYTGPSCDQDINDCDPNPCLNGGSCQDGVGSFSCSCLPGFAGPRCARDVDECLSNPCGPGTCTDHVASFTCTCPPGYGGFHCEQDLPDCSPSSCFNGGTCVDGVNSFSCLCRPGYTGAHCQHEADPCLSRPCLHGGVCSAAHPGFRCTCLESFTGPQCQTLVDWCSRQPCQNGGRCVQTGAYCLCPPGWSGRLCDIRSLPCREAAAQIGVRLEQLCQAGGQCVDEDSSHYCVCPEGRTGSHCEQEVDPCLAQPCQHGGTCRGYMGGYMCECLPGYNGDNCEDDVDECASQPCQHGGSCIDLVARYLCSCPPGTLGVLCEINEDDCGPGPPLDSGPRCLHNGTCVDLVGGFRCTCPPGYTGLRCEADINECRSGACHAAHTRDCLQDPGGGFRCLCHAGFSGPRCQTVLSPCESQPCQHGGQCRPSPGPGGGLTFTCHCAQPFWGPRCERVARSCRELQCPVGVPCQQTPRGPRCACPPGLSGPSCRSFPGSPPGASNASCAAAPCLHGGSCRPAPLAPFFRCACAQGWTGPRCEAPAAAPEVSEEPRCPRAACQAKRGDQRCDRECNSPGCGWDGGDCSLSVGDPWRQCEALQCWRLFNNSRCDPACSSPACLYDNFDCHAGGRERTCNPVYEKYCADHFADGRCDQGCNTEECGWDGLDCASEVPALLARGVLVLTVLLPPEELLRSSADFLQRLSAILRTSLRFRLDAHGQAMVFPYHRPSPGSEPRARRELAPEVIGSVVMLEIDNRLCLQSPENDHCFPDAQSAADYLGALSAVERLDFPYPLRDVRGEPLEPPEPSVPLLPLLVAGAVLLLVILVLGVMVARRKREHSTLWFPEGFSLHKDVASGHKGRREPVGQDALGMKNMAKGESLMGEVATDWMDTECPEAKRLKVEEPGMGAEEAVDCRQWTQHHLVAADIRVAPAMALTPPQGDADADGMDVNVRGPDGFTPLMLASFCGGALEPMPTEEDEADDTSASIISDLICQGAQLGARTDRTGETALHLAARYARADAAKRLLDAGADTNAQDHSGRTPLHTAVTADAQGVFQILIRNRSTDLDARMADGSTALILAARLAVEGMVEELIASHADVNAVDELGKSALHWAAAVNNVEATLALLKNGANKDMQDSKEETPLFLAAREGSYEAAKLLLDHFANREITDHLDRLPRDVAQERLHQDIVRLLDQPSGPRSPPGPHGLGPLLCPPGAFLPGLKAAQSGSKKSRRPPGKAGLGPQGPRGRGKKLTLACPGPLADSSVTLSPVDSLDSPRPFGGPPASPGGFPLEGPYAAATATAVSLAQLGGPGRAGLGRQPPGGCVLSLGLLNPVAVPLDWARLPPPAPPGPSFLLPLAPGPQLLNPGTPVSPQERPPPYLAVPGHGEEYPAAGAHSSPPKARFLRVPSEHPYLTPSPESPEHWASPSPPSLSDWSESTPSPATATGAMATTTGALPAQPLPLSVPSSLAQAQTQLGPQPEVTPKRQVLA
Sequence of Fibroblast growth factor 10 (Homo sapiens) (O15520 whole entry, looked up): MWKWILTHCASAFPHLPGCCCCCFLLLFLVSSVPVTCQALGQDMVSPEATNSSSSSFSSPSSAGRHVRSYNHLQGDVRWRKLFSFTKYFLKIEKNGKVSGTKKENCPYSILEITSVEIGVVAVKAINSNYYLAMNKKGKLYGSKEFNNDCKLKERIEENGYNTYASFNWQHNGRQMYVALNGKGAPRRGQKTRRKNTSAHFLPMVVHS

Structure (SMILES)	composite z-score [1]	z-score [2]	z-score [3]	z-score [4]	composite z-score [5]	z-score [6]	composite z-score [7]	composite z-score [8]	composite z-score [9]	composite z-score [10]	composite z-score [11]	composite z-score [12]	composite z-score [13]	z-score [14]	composite z-score [15]	composite z-score [16]	composite z-score [17]	composite z-score [18]	composite z-score [19]	composite z-score [20]
CC(C)(C)N1CC=CC23O[C@@H]4C=CCOC(=O)[C@@H]4[C@H]2C(=O)N(CCO)[C@@H]3C1=O (stereo not given in full)	0.717	0.573 (inactive)	-0.0445 (inactive)	0.514 (inactive)	1.34	-0.594 (inactive)	-0.284	-1.6	-0.337	-0.205	1.75	-0.243	0.375	-0.273 (inactive)	-1.05	-1.14	-0.687	-0.955	-1.44	-0.545
CC(C)NC(=O)[C@@H]1c2ccccc2C(=O)N(Cc2ccc(OC(F)(F)F)cc2)[C@H]1c1ccc(CO)cc1	1.54	0.0263 (inactive)	-1.24 (inactive)	-1.51 (inactive)	2.67	-1.48 (inactive)	0.734	0.756	1.11	0.587	0.471	1.21	0.696	-0.211 (inactive)	1.25	1.3	0.272	1.37	0.657	0.237
CCOC(=O)C1=CC[C@@H](c2ccccc2)N(S(=O)(=O)c2ccc(C)cc2)[C@H]1c1ccccc1I	0.98	-0.323 (inactive)	0.666 (inactive)	0.607 (inactive)	2.63	-0.162 (inactive)	0.52	0.22	1.06	0.0321	0.88	0.655	1.13	-0.0553 (inactive)	0.619	0.698	0.467	0.806	0.254	0.471
COc1ccc(C(=O)Nc2ccc(CN3C(=O)[C@@]4(O[C@@H](CCn5cc(CCO)nn5)[C@H]([Si](C)(C)c5ccc(OC)cc5)[C@H]4C)c4ccccc43)cc2)cc1	1.34	0.704 (inactive)	-6.58 (inactive)	0.377 (inactive)	1.26	-0.583 (inactive)	0.0868	0.926	1.11	-0.0271	1.36	0.635	0.559	-1.8 (inactive)	0.939	1.14	0.492	1.28	1	1.57
N#Cc1ccc(NN2C(C(O)C3CC=CCC3)C=CC3C(=O)N(c4ccccc4)C(=O)C32)cc1 (stereo not given)	0.995	0.609 (inactive)	0.773 (inactive)	1.99 (inactive)	3.5	-0.645 (inactive)	-0.0873	0.179	1.1	0.0149	0.602	0.417	0.728	1.6 (inactive)	1.09	0.79	1.44	1.38	-0.141	1.25
CN(C)c1ccc(C(O)C2C=CC3C(=O)N(Cc4ccccc4)C(=O)C3N2n2cnnc2)cc1 (stereo not given)	-0.765	-1.24 (inactive)	0.396 (inactive)	-0.528 (inactive)	0.0442	0.372 (inactive)	0.123	0.359	-0.139	-0.0649	0.491	-0.393	0.562	-0.394 (inactive)	0.13	-0.56	0.268	-0.0523	0.114	1.28
CC(C)NC(=O)[C@@]1(c2ccc([N+](=O)[O-])cc2)CC(=O)N(CC23CC4CC(CC(C4)C2)C3)[C@@H]1c1ccc(CO)cc1	1.54	-0.383 (inactive)	-0.822 (inactive)	0.937 (inactive)	3.03	0.267 (inactive)	0.707	1.57	1.02	0.837	1.4	0.998	0.931	-0.279 (inactive)	0.911	1.34	0.396	1.45	1.3	0.64
C=CC[C@@]1(C(=O)OC)N=C(c2ccc(OCCCO)cc2)O[C@@H]1c1ccccc1N=[N+]=[N-]	1.54	-0.777 (inactive)	-0.713 (inactive)	1.35 (inactive)	3.05	0.643 (inactive)	0.346	1.14	1.07	0.118	1.5	0.6	1	-1.61 (inactive)	1.32	1.32	1.38	1.22	0.685	0.767
COC(=O)[C@@]1(Cc2ccc(F)cc2)[C@H]2c3cc(C(=O)N(C)C)n(CCc4ccc(O)c(O)c4)c3C[C@H]2CN1C(=O)c1ccccc1	-0.0562	0.278 (inactive)	0.955 (inactive)	0.987 (inactive)	2.56	-0.365 (inactive)	0.534	-0.601	0.498	0.253	0.681	0.52	0.828	0.692 (inactive)	0.842	-0.292	-0.147	-0.439	-0.372	0.239
[N-]=[N+]=Nc1ccccc1[C@@H]1OC(c2ccc(OCCCO)cc2)=N[C@]1(CCS(=O)(=O)c1ccccc1)C(=O)NCC(O)CO (stereo not given in full)	0.856	0.678 (inactive)	0.636 (inactive)	0.347 (inactive)	3.1	0.679 (inactive)	-0.116	0.351	0.0354	-0.147	1.73	-0.181	0.72	-0.633 (inactive)	-0.176	0.434	-0.586	-0.332	-0.328	0.693
O=C1C[C@@](C(=O)NCc2ccccc2)(c2ccc([N+](=O)[O-])cc2)[C@@H](c2ccc(CO)cc2)N1C1CCCCC1	1.57	-1.69 (inactive)	-0.221 (inactive)	1.08 (inactive)	3.09	0.78 (inactive)	-0.206	0.65	0.846	-0.14	1.34	-0.437	0.538	-1.97 (inactive)	0.42	0.97	0.123	0.645	0.0339	0.953
CCOC(=O)c1cn(C[C@H](Cc2ccccc2)NC(=O)N[C@H](CO)CCc2oc(C(C)=O)c(C(=O)OC)c2C(=O)OC)nn1	1.54	0.511 (inactive)	-0.342 (inactive)	0.018 (inactive)	1.36	-0.616 (inactive)	-0.0615	1.15	1.08	0.272	0.559	0.0549	-0.398	-1.1 (inactive)	1.37	1.28	0.956	1.49	1.1	-0.0083
C=C(/C(=C/C[C@@H](OC(C)=O)c1cccc(OCCO)c1)c1cnc2ccccc2c1)C(C)C	1.55	0.0631 (inactive)	-0.396 (inactive)	-0.28 (inactive)	0.77	0.974 (inactive)	-0.207	2.09	0.801	-0.139	0.85	-0.268	0.0363	-0.664 (inactive)	0.706	0.612	0.324	1.37	0.625	1.56
O=C(NCc1ccccc1)[C@@H]1c2ccccc2C(=O)N(Cc2cc(C(F)(F)F)cc(C(F)(F)F)c2)[C@H]1c1ccc(CO)cc1	1.53	0.744 (inactive)	-0.077 (inactive)	0.296 (inactive)	2.55	-1 (inactive)	-0.0512	1.37	1.12	0.0453	0.569	0.0477	0.184	0.000819 (inactive)	1.13	1.25	0.171	1.04	0.517	0.277
C[N+](C)(C)CCCC[C@@H]1NC(=O)[C@@H]2C[C@H](C(=O)NCc3ccc(F)cc3)[C@H](c3ccc(O)cc3)N2C1=O	0.116	0.166 (inactive)	0.519 (inactive)	0.425 (inactive)	1.76	-0.66 (inactive)	-0.139	0.401	-0.146	-0.271	1.12	-0.277	0.216	1.26 (inactive)	0.535	-0.933	-0.617	-0.249	0.549	-0.879
O=C1NC(=O)C2C1C=CC(C(O)c1ccc(B(O)O)cc1)N2Nc1ccc(Cl)cc1Cl (stereo not given)	-0.201	1.33 (inactive)	-0.229 (inactive)	0.715 (inactive)	1.71	-0.758 (inactive)	0.126	-0.255	0.287	-0.0238	0.46	0.704	0.326	0.379 (inactive)	0.0671	-0.0838	-0.174	0.317	-0.414	0.948
C=CCC(OC(C)=O)[C@@H]1[C@@H](N(Cc2cccc3ccccc23)C(=O)Cc2ccc(OC)cc2)c2cc(OCCCO)ccc2N1C(=O)Cc1ccc2ccccc2c1 (stereo not given in full)	0.402	-0.0978 (inactive)	0.374 (inactive)	-1.51 (inactive)	0.574	-0.079 (inactive)	-0.0911	0.656	-0.87	-0.0828	0.067	-0.237	0.087	-0.738 (inactive)	-0.0821	-0.227	0.0289	0.404	0.073	0.68
N#Cc1ccc(-c2cccc(=O)o2)cc1	1	-0.24 (inactive)	-0.537 (inactive)	0.805 (inactive)	0.552	-0.675 (inactive)	-0.212	0.671	0.718	-0.0794	0.306	-0.269	-0.0642	0.862 (inactive)	0.219	0.441	0.506	0.345	0.0771	0.254
CCCc1cc2c(n1CCc1ccc(Cl)cc1)C(C)C1CN(C(=O)c3ccccc3)C(C)(C(=O)OC)C21 (stereo not given)	0.396	0.318 (inactive)	-0.29 (inactive)	1.03 (inactive)	3.31	-2.17 (inactive)	0.342	-1.01	1.04	0.131	0.462	1.64	1.59	3.17 (inactive)	0.464	-0.014	-0.403	0.252	-1.92	1.24

Source: PubChem BioAssay
